High-throughput results deposited in PubChem BioAssay by National Center for Advancing Translational Sciences (NCATS).
Only some compounds are listed: those with a hit (about 7.5% of all), similar ones and a draw of the others.
ELG1 DNA repair: qHTS screen for small molecules that inhibit ELG1-dependent DNA repair in human embryonic kidney (HEK293T) cells expressing luciferase-tagged ELG1; Potency, µM (series often up to 46.1 µM), for inactives: at the top dose activity change, negative = inhibition, hits mostly inhibitors; HEK293T ELG1-luciferase reporter, luminescence, 16 h; DNA damage induced by 5-fluorouridine; AID 504467, 2011; 330,000 tested, 2.3% active; also: potency is read from the fitted curve at half-maximal effect; nearly all actives have a fitted effect of over 55% in size
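In this reporter screen, reduction of luminescence relative to DMSO vehicle indicated activity. Compounds and 5-fluorouridine were added together to 2,000 cells per well, incubated for 16 hr at 37 °C, then developed with ONE-Glo.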
B2AR arrestin: qHTS assay of beta-arrestin-biased ligands of beta2-adrenergic receptor. Beta-2 adrenergic receptor (Homo sapiens), P07550. beta-arrestin recruitment to beta2AR, cell-based reporter. Potency, µM (top dose mostly 46.1 µM), for inactives: at the top dose activation, hits mostly activators. 330,000 tested, 0.02% active. AID 492947, 2010;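 also: potency is read from the fitted curve at half-maximal effect; 0% = DMSO controls and full agonism = EC100 isoproterenol or metaproterenol; nearly all actives have a fitted effect of over 65% in size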
RORg inh: qHTS for inhibitors of ROR gamma transcriptional activity; Nuclear receptor ROR-gamma (Mus musculus), P51450; Drosophila S2 Gal4-RORgamma UAS-luciferase reporter, 20 h; Potency, µM (titrated, usually from 53.6 µM), for the others: top-dose activity change, negative = inhibition, actives largely listed as inhibitors; 310,000 tested, 5.4% active; also: potency is read from the fitted curve at half-maximal effect; nearly all actives have a fitted effect of over 60% in size
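Read-out: Photinus luciferase luminescence; inhibitors lower reporter signal. Insect Schneider cells with Gal4-ROR gamma fusion under metallothionein promoter, UAS reporter; 700 uM final copper sulfate induction, 20 hr, ambient temperature.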
Gal4-VP16 FLuc: VP16 counterscreen qHTS for inhibitors of ROR gamma transcriptional activity; Drosophila S2 Gal4-VP16 UAS-luciferase, luminescence, 20 h; Potency, µM (series often up to 53.6 µM), for inactives: at the highest dose activity, negative = inhibition, hits mostly inhibitors; 310,000 tested, 3.5% active;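 also: Gal4-VP16 expression switched on by copper sulfate through the metallothionein promoter; potency is read from the fitted curve at half-maximal effect; nearly all actives have a fitted effect of over 50% in size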
TSHR antag: Antagonists of the Thyroid Stimulating Hormone Receptor: HTS campaign; Thyrotropin receptor (Homo sapiens), P16473; TSHR-expressing cells, TSH-stimulated cAMP HTRF, 2 h; stronger effect = lower value; activity change, negative = inhibition, % at 11.5 µM; 330,000 tested, 0.2% active; AID 504810, 2011;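 active = activity change below a set negative limit, meaning inhibition stronger than a set level, cut at about -70% in these data; inconclusive = activity change between two set negative limits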
Target sequence (P16473 whole entry, looked up): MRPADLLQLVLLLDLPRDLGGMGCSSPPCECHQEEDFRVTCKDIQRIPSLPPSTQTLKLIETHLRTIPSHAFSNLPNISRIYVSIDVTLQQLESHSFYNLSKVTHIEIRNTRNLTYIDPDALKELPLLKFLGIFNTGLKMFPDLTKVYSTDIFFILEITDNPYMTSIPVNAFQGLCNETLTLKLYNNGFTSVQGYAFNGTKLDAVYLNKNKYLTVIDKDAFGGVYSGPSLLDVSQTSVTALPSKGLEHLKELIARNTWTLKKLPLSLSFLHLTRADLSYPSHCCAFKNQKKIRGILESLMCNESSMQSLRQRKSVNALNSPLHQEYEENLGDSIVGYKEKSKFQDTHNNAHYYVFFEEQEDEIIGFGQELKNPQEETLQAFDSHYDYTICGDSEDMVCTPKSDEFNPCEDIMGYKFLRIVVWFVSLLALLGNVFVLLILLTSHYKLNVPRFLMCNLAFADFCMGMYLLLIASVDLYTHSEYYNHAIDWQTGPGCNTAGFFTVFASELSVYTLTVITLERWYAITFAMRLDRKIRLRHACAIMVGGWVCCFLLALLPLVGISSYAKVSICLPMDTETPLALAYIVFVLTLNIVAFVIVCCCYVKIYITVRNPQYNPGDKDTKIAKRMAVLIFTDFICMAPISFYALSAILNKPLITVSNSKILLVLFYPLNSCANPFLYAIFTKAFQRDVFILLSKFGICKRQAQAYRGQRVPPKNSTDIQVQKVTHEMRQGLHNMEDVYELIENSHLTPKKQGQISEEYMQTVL
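Read-out is FRET at 665 nm (cryptate excitation 337 nm) from a cryptate-tagged anti-cAMP antibody, competed by cell cAMP against cAMP-d2. Compounds are tested on freshly harvested TSHR cells challenged with 4nM TSH (EC80) for 2 hours at 37 deg C.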
Active calls of the source: *; [ ] = remark or other dose. Unless noted, calls follow the shape of the dose curve; as a rule, active = well fitted curve in the direction sought with a large enough effect; inconclusive = small, poorly fitted or top-dose-only effect, or another doubt; inactive = no such curve, though single readings can be large; an effect the other way counts as inactive or inconclusive. Unless noted, % is scaled to controls: 0 for no effect and ±100 for the full control effect.

Screening O=C1[C@@H]2[C@H]3[C@H](O)[C@H](O)C/C(=N/OCc4ccccc4)[C@H]3CC[C@H]2C(=O)N1c1ccc(F)cc1F returned RORg inh -5%[10 µM] and Gal4-VP16 FLuc 3%[10 µM].
Screening CC(C)(C)N1C(=O)[C@H]2[C@@H]3[C@H](O)[C@H](O)CC(=O)[C@H]3CC[C@H]2C1=O returned RORg inh 5%[10 µM] and Gal4-VP16 FLuc -1%[10 µM].
Screening CCOC(=O)C(=O)/C(C#N)=C/Nc1ccccc1 returned ELG1 DNA repair -1%, B2AR arrestin 0%, RORg inh 22%, Gal4-VP16 FLuc 1% and TSHR antag 3.
`CCOC(=O)c1c(NC(=O)C2=COCCO2)sc2c1CCN(C(=O)OC)C2` gave ELG1 DNA repair inconclusive, B2AR arrestin 0% and TSHR antag -7.
For CCOC(=O)c1c(C)[nH]c(C)c1S(=O)(=O)NCC1CCN(Cc2ccccc2OC)CC1 the results were ELG1 DNA repair 5%, B2AR arrestin 0%, RORg inh -10%, Gal4-VP16 FLuc 0% and TSHR antag 2.
Screening Cc1sc(Cc2nc(O)cs2)nc1-c1ccccc1 returned ELG1 DNA repair -7%, B2AR arrestin 0%, RORg inh 11µM*, Gal4-VP16 FLuc -27% and TSHR antag 6.
`Cc1nc(C/C(=N\N)c2ccc(O)cc2O)cs1` gave ELG1 DNA repair -8%, B2AR arrestin 0%, RORg inh 12%, Gal4-VP16 FLuc -1% and TSHR antag -6.
`FC(F)(F)c1ccccc1-c1cncnc1NCc1cccnc1` gave RORg inh 1% and Gal4-VP16 FLuc -8%.
Screening O=C(CSc1ccc(-c2cccnc2)nn1)Nc1ccc(F)c(F)c1 returned ELG1 DNA repair 13µM*, B2AR arrestin 0%, RORg inh 16%, Gal4-VP16 FLuc -6% and TSHR antag -12.
`O=C(NC(=S)Nc1ccccc1N1CCCC1)c1ccc([N+](=O)[O-])cc1` gave ELG1 DNA repair -27%, B2AR arrestin -1%, RORg inh 0.05µM*, Gal4-VP16 FLuc 0.11µM* and TSHR antag -10.
O=C(NCC1CCCO1)c1ccc(S(=O)(=O)N2CCC(c3nc4ccc(Cl)cc4[nH]3)CC2)cc1 (centres undefined) was read as ELG1 DNA repair 13µM*, B2AR arrestin 0%, RORg inh inconclusive, Gal4-VP16 FLuc 0% and TSHR antag -11.
`Cc1cc(NC(=O)Nc2cccc(Cl)c2)n(-c2ccccn2)n1` gave ELG1 DNA repair 16µM*, B2AR arrestin 0%, RORg inh -1%, Gal4-VP16 FLuc -8% and TSHR antag -8.
Screening O=C(NNC(=O)C1C2C=CC(C2)C1C(=O)O)c1cc(Cl)ccc1O (centres undefined) returned ELG1 DNA repair 10%, B2AR arrestin 0%, RORg inh -17%, Gal4-VP16 FLuc 0% and TSHR antag 2.
Screening CSc1cccc(NC(=S)N(CCC(C)C)C2CCN(C(C)C)CC2)c1 returned ELG1 DNA repair 3%, B2AR arrestin 0%, RORg inh 13µM*, Gal4-VP16 FLuc inconclusive and TSHR antag 8.
`CCN1CCCC1CNC(=O)c1cc2c(C)nc3ccccc3c2o1` (centres undefined) gave ELG1 DNA repair -1%, B2AR arrestin 1%, RORg inh -9%, Gal4-VP16 FLuc -9% and TSHR antag 48.
Screening COc1ccc(/C=N/NC(=O)CNC(=O)COc2ccccc2)cc1 returned ELG1 DNA repair inconclusive, B2AR arrestin 0%, RORg inh 2%, Gal4-VP16 FLuc 7% and TSHR antag 1.
`COc1cc(/C=C2/CCc3ccccc3C2=O)cc(OC)c1OC` gave ELG1 DNA repair inconclusive, B2AR arrestin 0%, RORg inh -7%, Gal4-VP16 FLuc -5% and TSHR antag -8.
Screening Cc1cccc(N2CCN(C(=O)C3CCN(S(=O)(=O)c4cccc5cccnc45)CC3)CC2C)c1 (centres undefined) returned ELG1 DNA repair 18µM*, B2AR arrestin 0%, RORg inh 25%, Gal4-VP16 FLuc 7% and TSHR antag -8.
Cc1cc(-c2ccccc2)nc(SCC(=O)c2cccc([N+](=O)[O-])c2)n1 was read as ELG1 DNA repair -27%, B2AR arrestin -1%, RORg inh 26%, Gal4-VP16 FLuc -4% and TSHR antag -7.
For CC(=O)NC1C(c2nc3ccccc3s2)=C(c2ccccc2)C(=O)N1c1ccc(C)cc1 (centres undefined) the results were ELG1 DNA repair inconclusive, B2AR arrestin -1%, RORg inh 26%, Gal4-VP16 FLuc 13% and TSHR antag 4.
Cn1c(=O)c(CCc2ccccc2)nc2cnc(N3CCNCC3)nc21 was read as RORg inh -10% and Gal4-VP16 FLuc 7%.
CC(C)CCn1c(O)c(N=Nc2ccccn2)c2ccccc21 was read as ELG1 DNA repair inconclusive, B2AR arrestin -1%, RORg inh 14µM*, Gal4-VP16 FLuc 11µM* and TSHR antag 6.
Screening Cc1ccc2nc(C)cc(Nc3ccc([N+](=O)[O-])cc3)c2c1 returned ELG1 DNA repair inconclusive, B2AR arrestin -1%, RORg inh 7.1µM*, Gal4-VP16 FLuc 5µM* and TSHR antag 7.
`COc1cc2c(cc1NC(=O)/C=C/c1cc(OC)c(OC)c(OC)c1)oc1ccccc12` gave ELG1 DNA repair 5.8µM*, B2AR arrestin -1%, RORg inh 23%, Gal4-VP16 FLuc -15% and TSHR antag -5.
Screening COc1ccc(Cl)cc1NC(=S)Nc1ccc(Cl)cn1 returned ELG1 DNA repair -5%, B2AR arrestin -1%, RORg inh 1.3µM*, Gal4-VP16 FLuc inconclusive and TSHR antag -4.
For COc1ccc(C(=O)NCc2nnc(SCC(=O)NC3CCCC3)o2)cc1 the results were ELG1 DNA repair inconclusive, B2AR arrestin 0%, RORg inh -8%, Gal4-VP16 FLuc -10% and TSHR antag 16.
Screening COc1cc(C(=O)NC(=S)Nc2ccccc2[N+](=O)[O-])cc(OC)c1OC returned ELG1 DNA repair 6.5µM*, B2AR arrestin -1%, RORg inh 5.6µM*, Gal4-VP16 FLuc inconclusive and TSHR antag -19.
`CC(C)NC(=O)c1ccccc1NC(=O)C1COc2ccccc2O1` (centres undefined) gave ELG1 DNA repair 21µM*, B2AR arrestin 0%, RORg inh inconclusive, Gal4-VP16 FLuc 4% and TSHR antag 10.
C=CCNC(=S)N/N=C(\C)c1cccnc1 was read as ELG1 DNA repair 3%, B2AR arrestin inconclusive, RORg inh 3.2µM*, Gal4-VP16 FLuc 20µM* and TSHR antag -5.
